Active and inactive are the calls of the source.
Columns and labels:
[1] = test system: Plasmodium falciparum Sir2 (PF13_0152, Sir2A); assay: pfSir2 binders on small-molecule microarrays, primary screen, biochemical, small-molecule microarray, 635 nm fluorescence (AID 1098); details: small-molecule microarray binding, fluorescence 635 nm; higher = more signal;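 also: score merges spot fluorescence intensity with its signal-to-noise ratio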
[2] = small-molecule microarray binders of probe aDKK1, primary screen, biochemical, biotinylated probe, 635/667 nm fluorescence (AID 1099); details: higher = more signal;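 also: score merges 667nm spot fluorescence with signal to noise across triplicate slides; reference of the scale not given here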
[3] = small-molecule microarray binders of probe aCHRDL2, primary screen, biochemical, biotinylated probe, 635/667 nm fluorescence (AID 1100); details: higher = more signal
[4] = splicing luciferase reporter signal modulators, primary screen, spliceosome inhibition project, cell-based, HEK293, splice +/- reporter (AID 1101); details: luminescence, 24 h, higher = more signal, called active from +8 up or from −8 down;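 also: HEK293 cells carrying a splicing-competent luciferase reporter gene; test concentration not given here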
[5] = molecular target: Fibroblast growth factor 10 (Homo sapiens) (UniProt O15520); assay: FGF10 binders on small-molecule microarrays, primary screen, biochemical, small-molecule microarray, 635 nm fluorescence (AID 1102); details: FGF10 binding, fluorescence 635 nm, higher = more signal
Sequence of Fibroblast growth factor 10 (Homo sapiens) (O15520 whole entry, looked up): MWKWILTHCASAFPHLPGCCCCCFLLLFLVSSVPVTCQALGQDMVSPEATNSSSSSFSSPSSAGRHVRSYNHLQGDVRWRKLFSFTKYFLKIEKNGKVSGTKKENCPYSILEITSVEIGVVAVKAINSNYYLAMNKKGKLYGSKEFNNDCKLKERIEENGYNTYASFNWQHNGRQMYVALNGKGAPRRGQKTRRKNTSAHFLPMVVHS

[6] = test system: glycogen synthase kinase-3 (GSK3A per assay name; protocol says GSK3B); assay: GSK3 binders on small-molecule microarrays, primary screen, biochemical, small-molecule microarray, 635 nm fluorescence, GSK3A (AID 1103); details: small-molecule microarray binding, fluorescence 635 nm; higher = more signal; also: the record names both GSK3A and GSK3B
[7] = molecular target: Epidermal growth factor receptor (Homo sapiens) (UniProt P00533); assay: EGFR binders on small-molecule microarrays, primary screen, biochemical, small-molecule microarray, 635 nm fluorescence (AID 1104); details: EGFR binding, higher = more signal;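 also: score merges 667 nm emission intensity with spot signal to noise over triplicate slides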
Sequence of Epidermal growth factor receptor (Homo sapiens) (P00533 whole entry, looked up): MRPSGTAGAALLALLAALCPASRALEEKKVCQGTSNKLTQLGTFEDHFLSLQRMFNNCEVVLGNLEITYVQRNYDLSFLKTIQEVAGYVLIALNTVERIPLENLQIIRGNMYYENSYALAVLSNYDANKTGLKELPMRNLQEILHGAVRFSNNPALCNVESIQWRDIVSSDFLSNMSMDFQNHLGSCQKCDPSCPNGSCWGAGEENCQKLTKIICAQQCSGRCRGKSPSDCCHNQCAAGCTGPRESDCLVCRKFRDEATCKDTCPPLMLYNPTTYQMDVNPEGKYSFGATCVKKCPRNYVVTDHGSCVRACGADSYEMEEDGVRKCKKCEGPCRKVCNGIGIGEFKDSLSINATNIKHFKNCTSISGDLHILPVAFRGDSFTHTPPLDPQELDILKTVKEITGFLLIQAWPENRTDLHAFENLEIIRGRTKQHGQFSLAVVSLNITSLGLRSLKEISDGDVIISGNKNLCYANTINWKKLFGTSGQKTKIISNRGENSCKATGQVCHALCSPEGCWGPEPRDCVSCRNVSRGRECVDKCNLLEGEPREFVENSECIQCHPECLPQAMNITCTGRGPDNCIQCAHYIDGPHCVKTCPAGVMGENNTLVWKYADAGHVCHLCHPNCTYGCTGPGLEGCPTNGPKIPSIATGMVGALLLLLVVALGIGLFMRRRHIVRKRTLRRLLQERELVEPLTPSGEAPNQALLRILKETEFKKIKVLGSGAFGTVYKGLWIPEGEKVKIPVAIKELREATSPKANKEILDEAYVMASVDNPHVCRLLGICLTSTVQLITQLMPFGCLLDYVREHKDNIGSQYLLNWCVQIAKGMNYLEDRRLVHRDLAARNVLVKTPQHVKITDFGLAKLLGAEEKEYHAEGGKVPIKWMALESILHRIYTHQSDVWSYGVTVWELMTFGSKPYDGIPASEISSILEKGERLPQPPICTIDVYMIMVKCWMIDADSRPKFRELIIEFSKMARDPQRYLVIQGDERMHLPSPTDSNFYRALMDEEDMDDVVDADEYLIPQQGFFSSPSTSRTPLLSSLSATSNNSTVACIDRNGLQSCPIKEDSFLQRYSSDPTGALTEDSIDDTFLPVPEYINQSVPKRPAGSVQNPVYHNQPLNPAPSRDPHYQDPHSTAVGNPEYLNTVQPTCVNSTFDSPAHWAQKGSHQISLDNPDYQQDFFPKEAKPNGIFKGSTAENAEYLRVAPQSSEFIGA

[8] = molecular target: Follistatin-related protein 3 (Homo sapiens) (UniProt O95633); assay: FSTL3 binders on small-molecule microarrays, primary screen, biochemical, small-molecule microarray, 635 nm fluorescence (AID 1105); details: FSTL3 binding, higher = more signal;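 also: score merges emission near 667 nm and signal to noise per printed spot across three slides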
Sequence of Follistatin-related protein 3 (Homo sapiens) (O95633 whole entry, looked up): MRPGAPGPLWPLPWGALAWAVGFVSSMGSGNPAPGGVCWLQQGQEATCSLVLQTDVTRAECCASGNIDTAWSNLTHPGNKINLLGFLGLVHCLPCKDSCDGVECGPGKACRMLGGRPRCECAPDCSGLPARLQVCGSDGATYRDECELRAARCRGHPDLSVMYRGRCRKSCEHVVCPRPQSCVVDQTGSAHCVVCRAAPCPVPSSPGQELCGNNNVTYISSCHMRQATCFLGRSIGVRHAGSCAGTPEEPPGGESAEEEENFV

[9] = molecular target: Dickkopf-related protein 1 (Homo sapiens) (UniProt O94907); assay: DKK1 binders on small-molecule microarrays, primary screen, biochemical, small-molecule microarray, 635 nm fluorescence scan (AID 1106); details: DKK1 binding, higher = more signal;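 also: score merges emission near 667 nm with signal to noise over three replicate slides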
Sequence of Dickkopf-related protein 1 (Homo sapiens) (O94907 whole entry, looked up): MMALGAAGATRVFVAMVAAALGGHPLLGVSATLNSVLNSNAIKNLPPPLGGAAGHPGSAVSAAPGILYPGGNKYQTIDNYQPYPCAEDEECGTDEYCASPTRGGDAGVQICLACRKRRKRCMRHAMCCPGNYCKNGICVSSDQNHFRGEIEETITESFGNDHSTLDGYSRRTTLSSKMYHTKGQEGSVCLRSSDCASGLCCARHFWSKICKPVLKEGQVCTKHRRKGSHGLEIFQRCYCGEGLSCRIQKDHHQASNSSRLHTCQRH

[10] = test system: Inhibin beta A chain (activin A); assay: INHBA (activin A) binders on microarrays, primary screen, biochemical, small-molecule microarray, 635 nm fluorescence scan (AID 1107); details: small-molecule microarray binding, higher = more signal;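 also: mouse activin A protein probed at 4.33 µg/mL on printed slides; score merges bound-protein fluorescence near 667 nm with spot signal-to-noise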

SMILES | composite z-score [1] | composite z-score [2] | composite z-score [3] | z-score [4] | composite z-score [5] | composite z-score [6] | composite z-score [7] | composite z-score [8] | composite z-score [9] | composite z-score [10]
COCCOC(=O)N1C(=O)[C@@]2(c3cc(C#CC4(O)CCCCCC4)ccc31)[C@H](C(=O)N1CCCCCCC1)[C@H]1C(=O)O[C@H](c3ccccc3)[C@H](c3ccccc3)N1[C@@H]2c1ccc(OCCO)cc1 | 1.65 | 2.65 | 1.45 | 0.225 (inactive) | 1.5 | 1.35 | 1.46 | 1.62 | 1.72 | 1.68
CCCCC(CC)C(O)C1C=CC2C(=O)N(c3ccccc3)C(=O)C2N1Nc1ccc([N+](=O)[O-])cc1 (stereo not given) | 1.31 | 0.68 | 0.457 | 0.63 (inactive) | 1.01 | 1.34 | 0.444 | 1.34 | 0.155 | 0.532
COc1cc2c(cc1OC)CN(C(=O)[C@@H]1[C@H]3C(=O)O[C@H](c4ccccc4)[C@H](c4ccccc4)N3[C@H](c3ccccc3OCCO)[C@@]13C(=O)Nc1ccc(C#CC4(O)CCCCCC4)cc13)CC2 | 1.1 | 0.159 | 0.0184 | 0.582 (inactive) | 0.366 | 1.13 | 0.368 | 0.511 | 0.383 | 0.275
CCCC[C@@H]1C[C@H]1[C@@H](NC(=O)c1cccnc1)c1ccc(-c2ccccc2)cc1 | 0.0651 | -0.161 | 0.993 | -4.22 (inactive) | -1.19 | -1.2 | -1.46 | -1.01 | -1.44 | 0.936
NC(=O)NCC#Cc1ccc2c(c1)[C@]1(C(=O)N2)[C@H](C(=O)O)[C@H]2C(=O)O[C@H](c3ccccc3)[C@H](c3ccccc3)N2[C@@H]1c1ccccc1OCCO | 1.37 | 0.689 | 0.677 | -1.14 (inactive) | 0.991 | 0.558 | 0.363 | 1.01 | 0.351 | 1.4
O=C1NCC(=O)N2[C@@H]1C[C@@H](C(=O)O)[C@H]2c1ccc(O)cc1 | 1.41 | -0.0052 | 0.128 | -0.22 (inactive) | 0.944 | 1.32 | -0.0519 | 1.37 | 1.78 | 0.571
COc1ccc([Si](C)(C)[C@H]2[C@H](CCn3cc([C@H](O)c4ccccc4)nn3)O[C@@]3(C(=O)N(Cc4ccc(N5CCOC5=O)cc4)c4ccccc43)[C@@H]2C)cc1 | -0.215 | 0.555 | 0.282 | -0.372 (inactive) | -1.23 | -2.18 | -0.228 | -1.54 | -0.958 | -0.794
CC(C)C(CO)N1C(=O)[C@]2(C)C3C(=O)OCCC/C=C\[C@H]3OC23C=CCN(c2ccc(Cl)cc2)C(=O)[C@@H]13 (stereo not given in full) | 1.11 | -0.095 | 0.38 | 0.242 (inactive) | -0.382 | -0.028 | -0.599 | -0.518 | -0.821 | 0.717
CC=CC(O)C1C=CC2C(=O)N(C)C(=O)C2N1Nc1ccc([N+](=O)[O-])cc1[N+](=O)[O-] (stereo not given) | 1.1 | 0.121 | 0.636 | 0.607 (inactive) | -0.49 | -1.06 | -0.898 | -0.79 | -0.232 | 1.11
COCCOC(=O)N1C(=O)[C@@]2(c3cc(C#CCNC(N)=O)ccc31)[C@H](C(=O)N1CCCCCCC1)[C@H]1C(=O)O[C@H](c3ccccc3)[C@H](c3ccccc3)N1[C@@H]2c1ccc(O)cc1 | 1.25 | -0.124 | 0.526 | 0.392 (inactive) | 0.527 | 1 | 0.734 | 1.28 | 0.751 | 1.27
COC(=O)C1(Cc2ccccc2)C=C2C(=C(c3ccccc3)C(=O)C2C)CN1 (stereo not given) | -0.208 | 1.88 | 1.39 | 0.388 (inactive) | 1.03 | -0.731 | -0.544 | -0.147 | -0.89 | 1.69
CCOC(=O)C[C@H]1[C@H](OC(=O)Cc2ccc3c(c2)OCO3)[C@@H](NC(=O)Cc2ccc(OC)cc2)c2cc(OCCCO)ccc2N1C(=O)c1ccccc1 | 1.07 | 0.423 | 0.383 | -0.484 (inactive) | 0.647 | 0.614 | 0.0042 | 0.312 | 0.149 | 0.265
C=CCOC(=O)[C@H]1[C@@H]2C(=O)O[C@@H](c3ccccc3)[C@@H](c3ccccc3)N2[C@@H](c2ccc(OCCOC(=O)[C@H]3C[C@H]4C(=O)N[C@@H](Cc5ccccc5)C(=O)N4[C@H]3c3cccc(OCCO)c3)cc2)[C@]12C(=O)Nc1ccc(I)cc12 | 1.12 | -0.298 | -0.0762 | 0.959 (inactive) | 1.24 | 1.28 | 0.536 | 1.29 | 0.759 | 0.17
CCOc1cc(C(O)C2C=CC3C(=O)N(C4CCCCC4)C(=O)C3N2Nc2ccc(OC)cc2)ccc1O (stereo not given) | 0.692 | -0.0443 | 0.913 | -0.556 (inactive) | 0.423 | 1.21 | 0.388 | 0.741 | 0.105 | 0.959
C=CCN1C(=O)[C@@]2(CCC(=O)OC(C)(C)C)N=C(c3ccc(OCCCO)cc3)O[C@H]2c2ccccc21 | 1.25 | 0.549 | 1 | 0.0157 (inactive) | 0.0195 | 1.13 | 0.217 | 0.792 | 0.116 | 1.4
CCOC(=O)[C@@H]1[C@@H]2C(=O)N(CC)C(=O)[C@@H]2C[C@@H]1Sc1ccccc1 | 0.667 | 0.19 | 0.0774 | 1.33 (inactive) | 0.448 | 0.177 | 0.169 | 0.446 | -0.174 | 0.0622
C[C@H]1C2=C3C(CC[C@H]4C(OCc5ccc(F)cc5C(F)(F)F)OC[C@](C)([C@@H]34)N(C(=O)OC(C)(C)C)C2)C(CO)C1CO (stereo not given in full) | 0.0402 | -0.0997 | 0.984 | 0.509 (inactive) | -0.0455 | 0.875 | -0.249 | 0.885 | -0.461 | 1.09
C=C(CCCC)C(=O)CC[C@@H](OC(=O)c1ccccc1-c1ccccc1C(=O)O)c1cccc(OCCO)c1 | 1.13 | -0.302 | -0.353 | 2.89 (inactive) | 0.946 | 0.297 | -0.0833 | 0.556 | 0.339 | 1.2
COCCOC(=O)N1C(=O)[C@@]2(c3cc(C#CCC(C(=O)OC)C(=O)OC)ccc31)[C@H](c1ccc(OCCO)cc1)N1[C@H](c3ccccc3)[C@H](c3ccccc3)OC(=O)[C@H]1[C@@H]2C(=O)N1CCN(c2ncccn2)CC1 | 1.36 | 0.0926 | 0.233 | -0.0387 (inactive) | 0.994 | 1.07 | 0.517 | 1.45 | 0.637 | 0.109
[N-]=[N+]=NCc1ccccc1C[C@@]1(C(N)=O)N=C(c2ccc(OCCCO)cc2)O[C@@H]1c1ccccc1CN=[N+]=[N-] | 0.448 | 1.09 | 0.378 | 0.515 (inactive) | 1.26 | 0.989 | -0.238 | 0.165 | 0.0137 | 0.764
COc1ccccc1CN1C(=O)c2ccccc2[C@](Cc2ccccc2I)(C(=O)NC(C)C)[C@@H]1c1ccc(CO)cc1 | 0.672 | -0.132 | -0.0563 | -0.691 (inactive) | 1.32 | 1.3 | 0.457 | 1.28 | 0.312 | -0.0084
COCCOC(=O)N1C(=O)[C@@]2(c3cc(C#CC4=CCCCC4)ccc31)[C@H](c1ccccc1OCCO)N1[C@H](c3ccccc3)[C@H](c3ccccc3)OC(=O)[C@H]1[C@@H]2C(=O)N1CCc2cc(OC)c(OC)cc2C1 | 0.162 | -0.636 | -0.834 | -0.222 (inactive) | 0.848 | 1.18 | 0.733 | 1.4 | 0.356 | -0.244
